Test results reported in the supplement of paper PMC11732987, “Enantioselective OTUD7B fragment discovery through chemoproteomics screening and high-throughput optimisation” (Communications Chemistry, 2025).

What was measured:
Test in all cases: log2 ratio of Biotin-Ahx-Ub-VS probe labelling (fragment/DMSO); higher = less target engagement (more negative = stronger competition), active = hit call of the paper (q ≤ 0.05, log2 ratio ≤ -1)
Details in all cases: compound concentration: 200 uM; treatment time: 3 h
[1] = target: USP34 (UniProt Q70CQ2)
Method in brief: (§1)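 HEK293T lysate in Tris/CHAPS/IGEPAL buffer with protease inhibitors (495 µg per sample) was given fragment at 200 µM or vehicle for 3 h, in triplicate. It then received Biotin-Ahx-Ub-VS at 0.5 µM final for 1 h. Labelled DUBs were NeutrAvidin-enriched, digested with LysC and trypsin, and run by diaPASEF LC-MS/MS. Values are average log2 fragment/vehicle ratios by unpaired t-test on global-median-normalised Spectronaut quantities of proteins with ≥2 unique peptides.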

[2] = target: T1, USP36 (UniProt Q9P275)
T1 sequence (whole entry): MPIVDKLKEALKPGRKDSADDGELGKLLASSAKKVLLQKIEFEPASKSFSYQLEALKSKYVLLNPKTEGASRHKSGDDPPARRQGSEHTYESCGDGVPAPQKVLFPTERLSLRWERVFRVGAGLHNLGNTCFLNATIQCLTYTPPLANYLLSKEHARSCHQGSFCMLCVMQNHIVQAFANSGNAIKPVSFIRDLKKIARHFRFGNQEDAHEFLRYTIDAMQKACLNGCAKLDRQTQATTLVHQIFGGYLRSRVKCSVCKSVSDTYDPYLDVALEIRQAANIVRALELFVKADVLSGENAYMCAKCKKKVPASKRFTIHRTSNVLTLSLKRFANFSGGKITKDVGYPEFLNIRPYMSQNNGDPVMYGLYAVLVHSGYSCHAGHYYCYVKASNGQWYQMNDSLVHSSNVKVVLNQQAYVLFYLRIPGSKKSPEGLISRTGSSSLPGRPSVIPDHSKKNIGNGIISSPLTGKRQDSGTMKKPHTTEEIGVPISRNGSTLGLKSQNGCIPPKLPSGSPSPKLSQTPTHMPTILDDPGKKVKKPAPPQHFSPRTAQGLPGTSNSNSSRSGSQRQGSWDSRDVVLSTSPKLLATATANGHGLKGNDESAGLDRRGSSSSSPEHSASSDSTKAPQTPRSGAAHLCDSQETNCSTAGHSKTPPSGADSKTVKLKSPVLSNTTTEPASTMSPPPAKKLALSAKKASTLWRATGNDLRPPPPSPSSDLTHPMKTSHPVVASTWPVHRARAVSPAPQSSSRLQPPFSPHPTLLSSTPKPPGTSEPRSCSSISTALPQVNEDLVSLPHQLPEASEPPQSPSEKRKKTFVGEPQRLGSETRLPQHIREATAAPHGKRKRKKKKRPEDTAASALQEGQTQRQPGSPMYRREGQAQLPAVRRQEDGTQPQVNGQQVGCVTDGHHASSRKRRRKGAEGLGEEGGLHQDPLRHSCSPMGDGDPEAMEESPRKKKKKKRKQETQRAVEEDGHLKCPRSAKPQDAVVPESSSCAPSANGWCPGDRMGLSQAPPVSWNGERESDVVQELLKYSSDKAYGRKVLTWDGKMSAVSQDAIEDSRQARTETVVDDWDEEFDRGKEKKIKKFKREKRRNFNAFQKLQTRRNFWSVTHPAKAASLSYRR
Method in brief: as §1

[3] = target: T2, USP38 (UniProt Q8NB14)
T2 sequence (whole entry): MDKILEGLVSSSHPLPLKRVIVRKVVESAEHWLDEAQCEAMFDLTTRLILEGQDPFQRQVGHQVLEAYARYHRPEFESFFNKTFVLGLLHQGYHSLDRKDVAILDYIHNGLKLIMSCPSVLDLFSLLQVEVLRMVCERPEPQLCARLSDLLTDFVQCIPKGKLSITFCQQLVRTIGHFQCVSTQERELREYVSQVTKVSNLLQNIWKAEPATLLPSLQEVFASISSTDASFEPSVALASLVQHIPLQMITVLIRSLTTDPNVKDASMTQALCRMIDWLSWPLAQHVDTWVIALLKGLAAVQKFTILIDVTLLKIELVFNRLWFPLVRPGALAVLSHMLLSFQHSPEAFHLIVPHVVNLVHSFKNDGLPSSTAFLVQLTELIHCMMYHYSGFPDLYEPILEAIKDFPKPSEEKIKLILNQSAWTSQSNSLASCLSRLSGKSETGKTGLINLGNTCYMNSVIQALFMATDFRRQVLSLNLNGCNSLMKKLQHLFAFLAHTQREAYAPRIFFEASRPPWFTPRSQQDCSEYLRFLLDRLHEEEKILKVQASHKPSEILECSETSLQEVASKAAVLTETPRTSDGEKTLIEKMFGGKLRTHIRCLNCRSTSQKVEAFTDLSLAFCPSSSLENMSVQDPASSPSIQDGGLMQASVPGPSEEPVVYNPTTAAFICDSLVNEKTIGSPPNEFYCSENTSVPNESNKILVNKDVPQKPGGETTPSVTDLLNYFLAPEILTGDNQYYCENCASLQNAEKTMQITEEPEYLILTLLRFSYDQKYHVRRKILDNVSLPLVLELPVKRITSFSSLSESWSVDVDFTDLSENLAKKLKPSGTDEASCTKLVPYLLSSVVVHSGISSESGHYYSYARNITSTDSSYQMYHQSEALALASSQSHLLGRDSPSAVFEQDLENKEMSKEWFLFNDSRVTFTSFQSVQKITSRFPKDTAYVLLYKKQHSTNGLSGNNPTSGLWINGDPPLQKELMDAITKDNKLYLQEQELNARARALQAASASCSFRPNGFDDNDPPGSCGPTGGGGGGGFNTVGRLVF
Method in brief: as §1

[4] = target: T3, USP39 (UniProt Q53GS9)
T3 sequence (whole entry): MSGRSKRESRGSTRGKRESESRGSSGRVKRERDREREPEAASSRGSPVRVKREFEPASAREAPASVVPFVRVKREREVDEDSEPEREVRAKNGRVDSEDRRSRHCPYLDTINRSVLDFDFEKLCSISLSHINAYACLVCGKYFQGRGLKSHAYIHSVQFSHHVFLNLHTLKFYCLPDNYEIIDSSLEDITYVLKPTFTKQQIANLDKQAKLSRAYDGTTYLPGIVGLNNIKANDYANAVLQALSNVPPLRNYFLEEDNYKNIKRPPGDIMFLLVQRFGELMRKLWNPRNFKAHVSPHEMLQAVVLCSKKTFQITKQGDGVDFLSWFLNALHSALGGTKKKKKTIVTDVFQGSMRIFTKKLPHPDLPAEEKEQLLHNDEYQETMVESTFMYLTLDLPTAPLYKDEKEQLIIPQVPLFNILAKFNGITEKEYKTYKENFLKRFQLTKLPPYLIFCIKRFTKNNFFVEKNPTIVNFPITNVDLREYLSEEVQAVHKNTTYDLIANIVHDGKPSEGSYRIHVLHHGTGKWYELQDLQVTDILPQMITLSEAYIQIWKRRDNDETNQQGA
Method in brief: as §1

[5] = target: T4, USP4 (UniProt Q13107)
T4 sequence (whole entry): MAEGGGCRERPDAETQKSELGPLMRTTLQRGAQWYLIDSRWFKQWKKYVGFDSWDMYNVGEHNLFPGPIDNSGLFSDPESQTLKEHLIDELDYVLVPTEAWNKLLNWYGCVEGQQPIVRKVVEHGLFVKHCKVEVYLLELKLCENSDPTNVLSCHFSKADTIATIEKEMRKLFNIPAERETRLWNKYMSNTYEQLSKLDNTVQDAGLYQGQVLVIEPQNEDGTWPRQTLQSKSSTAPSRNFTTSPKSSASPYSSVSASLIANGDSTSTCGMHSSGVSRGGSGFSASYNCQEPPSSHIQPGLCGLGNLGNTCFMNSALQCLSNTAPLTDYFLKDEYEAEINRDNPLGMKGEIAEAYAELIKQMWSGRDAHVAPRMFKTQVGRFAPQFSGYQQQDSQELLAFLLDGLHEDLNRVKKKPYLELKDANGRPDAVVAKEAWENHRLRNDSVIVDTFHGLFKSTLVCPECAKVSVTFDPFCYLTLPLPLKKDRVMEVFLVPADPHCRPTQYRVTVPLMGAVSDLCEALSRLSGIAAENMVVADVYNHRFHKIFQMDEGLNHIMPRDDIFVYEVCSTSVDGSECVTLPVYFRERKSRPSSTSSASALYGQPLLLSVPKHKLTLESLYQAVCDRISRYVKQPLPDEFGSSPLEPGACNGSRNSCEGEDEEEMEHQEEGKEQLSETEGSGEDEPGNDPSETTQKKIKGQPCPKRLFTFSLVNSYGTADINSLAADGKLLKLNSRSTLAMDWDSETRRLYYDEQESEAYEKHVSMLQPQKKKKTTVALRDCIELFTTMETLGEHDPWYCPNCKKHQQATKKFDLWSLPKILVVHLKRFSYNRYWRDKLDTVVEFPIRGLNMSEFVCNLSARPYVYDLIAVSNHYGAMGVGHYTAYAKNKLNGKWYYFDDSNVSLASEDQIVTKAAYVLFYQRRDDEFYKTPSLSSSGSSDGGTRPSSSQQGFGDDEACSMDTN
Method in brief: as §1

Measured: log2 ratio of Biotin-Ahx-Ub-VS probe labelling

Chain of USP34 (Q70CQ2 whole entry, the tested form may be a part): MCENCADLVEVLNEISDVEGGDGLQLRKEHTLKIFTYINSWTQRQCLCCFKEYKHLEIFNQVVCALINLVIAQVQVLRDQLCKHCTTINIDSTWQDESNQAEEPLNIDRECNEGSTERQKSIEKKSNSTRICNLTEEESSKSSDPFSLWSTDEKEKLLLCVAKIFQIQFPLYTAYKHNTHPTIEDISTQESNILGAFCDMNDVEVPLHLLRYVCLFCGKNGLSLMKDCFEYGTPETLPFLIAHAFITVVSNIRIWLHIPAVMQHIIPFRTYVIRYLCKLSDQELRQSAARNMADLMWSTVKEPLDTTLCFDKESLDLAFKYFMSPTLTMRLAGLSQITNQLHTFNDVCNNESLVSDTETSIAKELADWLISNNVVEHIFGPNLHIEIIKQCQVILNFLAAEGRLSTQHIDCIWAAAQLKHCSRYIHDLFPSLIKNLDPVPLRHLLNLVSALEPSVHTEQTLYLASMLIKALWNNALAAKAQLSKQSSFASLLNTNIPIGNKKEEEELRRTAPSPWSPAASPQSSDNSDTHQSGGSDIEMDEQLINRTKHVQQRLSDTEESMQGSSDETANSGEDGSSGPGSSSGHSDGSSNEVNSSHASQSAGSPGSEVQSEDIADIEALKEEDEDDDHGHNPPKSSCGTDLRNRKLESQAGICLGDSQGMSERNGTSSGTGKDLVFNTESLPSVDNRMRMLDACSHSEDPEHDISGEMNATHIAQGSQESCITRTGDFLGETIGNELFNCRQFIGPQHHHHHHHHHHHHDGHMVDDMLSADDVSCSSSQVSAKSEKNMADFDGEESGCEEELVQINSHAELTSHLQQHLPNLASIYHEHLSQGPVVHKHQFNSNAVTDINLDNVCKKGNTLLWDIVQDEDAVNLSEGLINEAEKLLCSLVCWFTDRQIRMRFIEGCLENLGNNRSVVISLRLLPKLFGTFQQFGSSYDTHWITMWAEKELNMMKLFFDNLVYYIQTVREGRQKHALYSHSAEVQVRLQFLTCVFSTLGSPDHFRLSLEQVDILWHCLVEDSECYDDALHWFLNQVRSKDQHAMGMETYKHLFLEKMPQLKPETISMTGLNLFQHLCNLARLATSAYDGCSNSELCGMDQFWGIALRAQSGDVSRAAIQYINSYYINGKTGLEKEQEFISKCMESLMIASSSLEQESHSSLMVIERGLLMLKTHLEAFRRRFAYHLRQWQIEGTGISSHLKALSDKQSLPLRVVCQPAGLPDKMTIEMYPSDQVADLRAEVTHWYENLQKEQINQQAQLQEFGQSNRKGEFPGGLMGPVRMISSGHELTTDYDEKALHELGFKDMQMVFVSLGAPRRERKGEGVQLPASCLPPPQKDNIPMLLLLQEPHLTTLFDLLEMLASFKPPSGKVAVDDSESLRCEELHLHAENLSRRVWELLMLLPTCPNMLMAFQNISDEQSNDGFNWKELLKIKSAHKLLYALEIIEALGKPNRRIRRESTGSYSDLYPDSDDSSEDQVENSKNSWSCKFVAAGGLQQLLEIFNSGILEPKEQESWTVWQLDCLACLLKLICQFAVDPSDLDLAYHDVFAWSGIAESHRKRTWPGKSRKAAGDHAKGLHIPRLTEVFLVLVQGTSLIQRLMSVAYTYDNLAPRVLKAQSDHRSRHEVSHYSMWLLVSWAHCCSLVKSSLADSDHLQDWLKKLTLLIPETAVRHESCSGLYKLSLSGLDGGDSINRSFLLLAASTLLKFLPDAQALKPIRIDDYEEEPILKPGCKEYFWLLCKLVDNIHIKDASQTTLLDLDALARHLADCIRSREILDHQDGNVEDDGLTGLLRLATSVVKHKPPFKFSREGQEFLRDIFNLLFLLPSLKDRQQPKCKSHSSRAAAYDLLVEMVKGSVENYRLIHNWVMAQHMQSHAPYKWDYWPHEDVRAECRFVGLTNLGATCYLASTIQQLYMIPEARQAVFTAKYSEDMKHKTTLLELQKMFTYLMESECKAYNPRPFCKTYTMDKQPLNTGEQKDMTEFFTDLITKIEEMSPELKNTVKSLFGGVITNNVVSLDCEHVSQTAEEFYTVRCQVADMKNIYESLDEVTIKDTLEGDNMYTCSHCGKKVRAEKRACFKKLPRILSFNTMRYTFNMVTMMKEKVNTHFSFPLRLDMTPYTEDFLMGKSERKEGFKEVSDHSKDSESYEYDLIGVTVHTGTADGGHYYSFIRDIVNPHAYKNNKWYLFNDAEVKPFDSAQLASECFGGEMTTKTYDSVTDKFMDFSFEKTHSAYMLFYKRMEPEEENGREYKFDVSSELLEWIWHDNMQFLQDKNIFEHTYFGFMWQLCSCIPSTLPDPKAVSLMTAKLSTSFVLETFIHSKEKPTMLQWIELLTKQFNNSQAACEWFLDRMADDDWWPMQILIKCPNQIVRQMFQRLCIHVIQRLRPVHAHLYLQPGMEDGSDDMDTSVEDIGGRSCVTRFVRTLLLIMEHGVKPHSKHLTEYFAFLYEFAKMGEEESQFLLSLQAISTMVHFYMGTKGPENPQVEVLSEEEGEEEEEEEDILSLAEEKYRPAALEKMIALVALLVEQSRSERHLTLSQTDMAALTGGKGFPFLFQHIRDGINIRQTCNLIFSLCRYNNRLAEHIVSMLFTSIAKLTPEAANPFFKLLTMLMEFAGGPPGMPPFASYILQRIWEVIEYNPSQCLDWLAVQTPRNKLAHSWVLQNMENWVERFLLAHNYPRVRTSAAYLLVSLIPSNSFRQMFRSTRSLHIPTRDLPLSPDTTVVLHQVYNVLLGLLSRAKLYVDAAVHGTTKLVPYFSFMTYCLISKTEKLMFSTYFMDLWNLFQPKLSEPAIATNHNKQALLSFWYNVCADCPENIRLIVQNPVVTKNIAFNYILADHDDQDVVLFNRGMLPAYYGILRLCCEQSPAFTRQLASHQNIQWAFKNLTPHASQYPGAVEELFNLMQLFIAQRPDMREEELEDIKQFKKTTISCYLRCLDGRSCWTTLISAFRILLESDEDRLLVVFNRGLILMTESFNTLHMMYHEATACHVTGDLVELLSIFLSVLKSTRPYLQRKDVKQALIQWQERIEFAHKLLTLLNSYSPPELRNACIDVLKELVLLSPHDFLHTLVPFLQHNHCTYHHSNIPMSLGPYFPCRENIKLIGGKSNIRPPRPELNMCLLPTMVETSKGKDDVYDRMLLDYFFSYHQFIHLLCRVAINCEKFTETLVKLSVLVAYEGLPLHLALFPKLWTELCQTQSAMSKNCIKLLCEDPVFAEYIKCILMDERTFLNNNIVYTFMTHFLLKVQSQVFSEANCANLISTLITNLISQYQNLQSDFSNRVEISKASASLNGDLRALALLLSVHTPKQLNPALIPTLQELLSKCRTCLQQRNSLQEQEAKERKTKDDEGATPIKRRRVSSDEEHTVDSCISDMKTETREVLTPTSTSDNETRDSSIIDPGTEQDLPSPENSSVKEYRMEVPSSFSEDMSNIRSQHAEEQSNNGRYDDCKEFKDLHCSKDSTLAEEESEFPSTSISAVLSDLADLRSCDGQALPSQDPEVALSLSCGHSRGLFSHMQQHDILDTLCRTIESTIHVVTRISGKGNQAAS

O=C(CCl)N1CCOCCC1c1ccccc1 (stereo not given)
inactive: [1] 0.169 | [2] 0.192 | [3] 0.104 | [4] 0.0858 | [5] -0.196
